Assay [1] concerns the target T1, Mitogen-activated protein kinase 12 (Homo sapiens) (UniProt P53778).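 Also: values are averaged p38gamma kinase inhibition readings, compounds tested at 1 µM.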
T1 sequence (whole entry): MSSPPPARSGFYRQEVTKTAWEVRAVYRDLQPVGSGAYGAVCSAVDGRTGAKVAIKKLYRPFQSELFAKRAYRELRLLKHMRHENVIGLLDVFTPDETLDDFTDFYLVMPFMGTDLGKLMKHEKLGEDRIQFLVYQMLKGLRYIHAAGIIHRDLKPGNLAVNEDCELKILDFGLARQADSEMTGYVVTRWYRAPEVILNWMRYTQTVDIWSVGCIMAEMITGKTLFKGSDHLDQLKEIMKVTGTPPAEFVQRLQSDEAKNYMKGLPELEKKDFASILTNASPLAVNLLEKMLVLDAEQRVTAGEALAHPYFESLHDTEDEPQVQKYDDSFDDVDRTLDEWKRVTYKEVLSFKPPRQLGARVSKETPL
Conditions: at 1 µM.

The target in assay [2] is SRSF protein kinase 1 (Homo sapiens) (UniProt Q96SB4). Conditions: at 0.1 µM.
Assay [3] shares this target. Conditions: at 1 µM.
The target in assay [4] is Phosphatidylinositol 4,5-bisphosphate 3-kinase catalytic subunit alpha isoform (Homo sapiens) (UniProt P42336). Conditions: at 0.1 µM.
The target is the same in assay [5]. To be noted: at 1 µM.
Assay [6] has as its target T2, Phosphatidylinositol 4,5-bisphosphate 3-kinase catalytic subunit delta isoform (Homo sapiens) (UniProt O00329).
T2 sequence (whole entry): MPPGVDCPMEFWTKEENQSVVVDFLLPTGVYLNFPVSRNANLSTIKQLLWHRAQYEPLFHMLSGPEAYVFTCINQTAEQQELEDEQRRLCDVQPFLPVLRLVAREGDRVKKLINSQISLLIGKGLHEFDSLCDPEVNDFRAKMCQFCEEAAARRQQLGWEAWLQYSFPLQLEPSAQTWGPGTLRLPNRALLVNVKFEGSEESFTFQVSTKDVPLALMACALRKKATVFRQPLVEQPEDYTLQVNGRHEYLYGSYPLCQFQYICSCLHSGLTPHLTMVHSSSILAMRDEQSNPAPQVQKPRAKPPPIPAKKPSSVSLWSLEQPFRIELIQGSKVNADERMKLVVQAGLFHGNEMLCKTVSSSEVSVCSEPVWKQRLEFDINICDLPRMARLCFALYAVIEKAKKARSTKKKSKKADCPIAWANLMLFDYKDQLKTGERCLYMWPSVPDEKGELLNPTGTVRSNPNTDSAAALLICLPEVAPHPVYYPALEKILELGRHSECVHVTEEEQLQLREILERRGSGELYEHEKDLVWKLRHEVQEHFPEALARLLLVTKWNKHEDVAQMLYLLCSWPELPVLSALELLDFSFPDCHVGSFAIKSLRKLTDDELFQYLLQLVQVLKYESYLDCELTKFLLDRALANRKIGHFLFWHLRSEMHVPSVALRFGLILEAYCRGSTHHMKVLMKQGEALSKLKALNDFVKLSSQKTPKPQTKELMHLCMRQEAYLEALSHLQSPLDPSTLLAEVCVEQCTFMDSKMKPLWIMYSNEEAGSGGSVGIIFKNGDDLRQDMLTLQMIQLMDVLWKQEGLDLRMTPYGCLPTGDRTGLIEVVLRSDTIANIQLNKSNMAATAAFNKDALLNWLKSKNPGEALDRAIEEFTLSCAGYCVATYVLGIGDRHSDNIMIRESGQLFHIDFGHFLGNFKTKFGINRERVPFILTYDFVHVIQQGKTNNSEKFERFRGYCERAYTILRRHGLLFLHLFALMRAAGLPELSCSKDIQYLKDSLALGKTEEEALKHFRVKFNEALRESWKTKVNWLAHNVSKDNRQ
Conditions: at 0.1 µM.

Assay [7] deals with T2, Phosphatidylinositol 4,5-bisphosphate 3-kinase catalytic subunit delta isoform (Homo sapiens). To be noted: at 1 µM.
Assay [8] addresses Phosphatidylinositol 4-kinase beta (Homo sapiens) (UniProt Q9UBF8). Conditions: at 0.1 µM.
Assay [9] shares this target. Conditions: at 1 µM.
The target in assay [10] is Sphingosine kinase 1 (Homo sapiens) (UniProt Q9NYA1). To be noted: at 0.1 µM.
Assay [11] has the same target. To be noted: at 1 µM.
Assay [12] has as its target T3, Sphingosine kinase 2 (Homo sapiens) (UniProt Q9NRA0).
T3 sequence (whole entry): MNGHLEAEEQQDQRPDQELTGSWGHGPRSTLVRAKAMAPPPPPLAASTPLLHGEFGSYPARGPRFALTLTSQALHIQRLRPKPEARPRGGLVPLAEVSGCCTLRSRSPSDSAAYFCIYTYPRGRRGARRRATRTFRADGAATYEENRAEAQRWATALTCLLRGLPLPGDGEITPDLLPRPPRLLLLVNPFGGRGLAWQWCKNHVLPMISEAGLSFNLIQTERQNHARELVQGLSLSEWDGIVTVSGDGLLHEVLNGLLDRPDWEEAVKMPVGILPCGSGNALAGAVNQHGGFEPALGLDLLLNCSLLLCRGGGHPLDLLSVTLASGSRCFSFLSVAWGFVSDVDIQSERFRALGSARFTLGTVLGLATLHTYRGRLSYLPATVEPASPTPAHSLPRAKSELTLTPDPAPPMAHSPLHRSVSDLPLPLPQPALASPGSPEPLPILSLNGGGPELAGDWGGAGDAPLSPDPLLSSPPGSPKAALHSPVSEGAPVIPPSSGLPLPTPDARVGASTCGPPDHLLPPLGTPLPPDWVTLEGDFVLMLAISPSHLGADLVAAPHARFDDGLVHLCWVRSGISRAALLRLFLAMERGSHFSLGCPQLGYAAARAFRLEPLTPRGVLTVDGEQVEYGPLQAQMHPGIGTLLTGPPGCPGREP
Conditions: at 0.1 µM.

In assay [13] the target is T3, Sphingosine kinase 2 (Homo sapiens). To be noted: at 1 µM.
Assay [14] addresses Casein kinase II subunit alpha (Homo sapiens) (UniProt P68400). To be noted: at 0.1 µM.
For assay [15] the target is unchanged. Conditions: at 1 µM.
For assay [16], the target named is T4, Inhibitor of nuclear factor kappa-B kinase subunit alpha (Homo sapiens) (UniProt O15111).
T4 sequence (whole entry): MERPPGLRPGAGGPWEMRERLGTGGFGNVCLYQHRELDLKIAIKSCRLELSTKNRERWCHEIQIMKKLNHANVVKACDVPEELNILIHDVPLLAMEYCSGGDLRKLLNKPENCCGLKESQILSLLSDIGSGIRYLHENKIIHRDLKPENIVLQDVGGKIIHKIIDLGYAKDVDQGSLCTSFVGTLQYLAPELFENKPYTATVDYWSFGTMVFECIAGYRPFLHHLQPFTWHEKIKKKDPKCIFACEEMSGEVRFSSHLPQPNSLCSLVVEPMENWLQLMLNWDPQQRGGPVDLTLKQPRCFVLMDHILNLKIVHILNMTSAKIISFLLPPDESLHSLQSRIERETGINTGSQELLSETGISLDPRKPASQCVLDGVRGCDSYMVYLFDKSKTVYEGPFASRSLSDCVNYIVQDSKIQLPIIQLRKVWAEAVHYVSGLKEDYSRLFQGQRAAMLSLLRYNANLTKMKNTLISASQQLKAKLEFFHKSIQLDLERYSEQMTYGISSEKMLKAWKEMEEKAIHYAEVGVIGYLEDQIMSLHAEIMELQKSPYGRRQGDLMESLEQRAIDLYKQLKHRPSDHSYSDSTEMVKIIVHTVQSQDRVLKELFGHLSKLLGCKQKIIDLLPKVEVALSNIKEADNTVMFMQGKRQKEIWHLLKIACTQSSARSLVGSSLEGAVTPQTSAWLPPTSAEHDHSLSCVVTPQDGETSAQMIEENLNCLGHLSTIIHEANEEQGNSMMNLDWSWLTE
Conditions: at 0.1 µM.

The target of assay [17] is T4, Inhibitor of nuclear factor kappa-B kinase subunit alpha (Homo sapiens). Conditions: at 1 µM.
In assay [18] the target is T5, Inhibitor of nuclear factor kappa-B kinase subunit beta (Homo sapiens) (UniProt O14920).
T5 sequence (whole entry): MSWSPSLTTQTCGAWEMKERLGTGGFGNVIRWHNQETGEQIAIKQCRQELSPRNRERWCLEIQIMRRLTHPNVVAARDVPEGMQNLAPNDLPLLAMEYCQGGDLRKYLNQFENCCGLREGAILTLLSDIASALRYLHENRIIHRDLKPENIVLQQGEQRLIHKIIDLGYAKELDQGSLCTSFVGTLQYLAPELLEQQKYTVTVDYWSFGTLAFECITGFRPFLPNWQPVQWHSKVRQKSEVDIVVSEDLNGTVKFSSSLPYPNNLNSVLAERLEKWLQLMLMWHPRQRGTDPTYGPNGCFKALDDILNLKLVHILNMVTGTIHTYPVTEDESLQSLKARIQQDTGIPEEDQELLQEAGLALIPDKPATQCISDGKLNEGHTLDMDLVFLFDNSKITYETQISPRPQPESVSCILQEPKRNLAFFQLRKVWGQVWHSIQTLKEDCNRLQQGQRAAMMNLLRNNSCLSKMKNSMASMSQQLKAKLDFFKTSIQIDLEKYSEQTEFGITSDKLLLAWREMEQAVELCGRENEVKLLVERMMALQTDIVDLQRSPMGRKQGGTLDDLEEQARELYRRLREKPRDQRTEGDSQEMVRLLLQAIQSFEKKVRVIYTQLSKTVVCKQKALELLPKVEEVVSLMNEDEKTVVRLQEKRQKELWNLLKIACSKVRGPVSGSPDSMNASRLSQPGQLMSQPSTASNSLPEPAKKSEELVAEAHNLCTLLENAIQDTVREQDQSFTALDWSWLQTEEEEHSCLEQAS
To be noted: at 0.1 µM.

The target of assay [19] is T5, Inhibitor of nuclear factor kappa-B kinase subunit beta (Homo sapiens). To be noted: at 1 µM.
The target of assay [20] is T6, Inhibitor of nuclear factor kappa-B kinase subunit epsilon (Homo sapiens) (UniProt Q14164).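 Also: mean inhibition of IKKε reported, from the GSK PKIS dataset.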
T6 sequence (whole entry): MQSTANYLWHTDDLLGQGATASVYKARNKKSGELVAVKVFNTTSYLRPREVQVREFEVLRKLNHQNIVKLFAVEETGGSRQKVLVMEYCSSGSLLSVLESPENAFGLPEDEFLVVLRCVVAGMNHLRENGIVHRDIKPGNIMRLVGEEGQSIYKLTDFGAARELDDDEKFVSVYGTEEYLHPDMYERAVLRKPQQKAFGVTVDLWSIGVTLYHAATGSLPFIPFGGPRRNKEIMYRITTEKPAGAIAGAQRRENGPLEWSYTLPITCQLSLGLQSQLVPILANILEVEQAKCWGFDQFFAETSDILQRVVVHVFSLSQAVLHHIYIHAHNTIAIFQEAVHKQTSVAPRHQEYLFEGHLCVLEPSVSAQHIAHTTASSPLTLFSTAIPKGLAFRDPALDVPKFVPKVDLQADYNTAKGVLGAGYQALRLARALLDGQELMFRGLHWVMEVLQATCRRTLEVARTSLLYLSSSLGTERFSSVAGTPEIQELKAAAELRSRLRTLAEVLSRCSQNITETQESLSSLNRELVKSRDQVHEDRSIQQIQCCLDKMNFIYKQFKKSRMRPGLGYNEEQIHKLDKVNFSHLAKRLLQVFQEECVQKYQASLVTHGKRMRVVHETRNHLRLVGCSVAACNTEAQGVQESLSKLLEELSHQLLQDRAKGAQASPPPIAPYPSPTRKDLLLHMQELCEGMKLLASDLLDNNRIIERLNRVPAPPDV
Conditions: at 0.1 µM.

Sequence of Phosphatidylinositol 4-kinase beta (Homo sapiens) (Q9UBF8 2-816 limits assumed): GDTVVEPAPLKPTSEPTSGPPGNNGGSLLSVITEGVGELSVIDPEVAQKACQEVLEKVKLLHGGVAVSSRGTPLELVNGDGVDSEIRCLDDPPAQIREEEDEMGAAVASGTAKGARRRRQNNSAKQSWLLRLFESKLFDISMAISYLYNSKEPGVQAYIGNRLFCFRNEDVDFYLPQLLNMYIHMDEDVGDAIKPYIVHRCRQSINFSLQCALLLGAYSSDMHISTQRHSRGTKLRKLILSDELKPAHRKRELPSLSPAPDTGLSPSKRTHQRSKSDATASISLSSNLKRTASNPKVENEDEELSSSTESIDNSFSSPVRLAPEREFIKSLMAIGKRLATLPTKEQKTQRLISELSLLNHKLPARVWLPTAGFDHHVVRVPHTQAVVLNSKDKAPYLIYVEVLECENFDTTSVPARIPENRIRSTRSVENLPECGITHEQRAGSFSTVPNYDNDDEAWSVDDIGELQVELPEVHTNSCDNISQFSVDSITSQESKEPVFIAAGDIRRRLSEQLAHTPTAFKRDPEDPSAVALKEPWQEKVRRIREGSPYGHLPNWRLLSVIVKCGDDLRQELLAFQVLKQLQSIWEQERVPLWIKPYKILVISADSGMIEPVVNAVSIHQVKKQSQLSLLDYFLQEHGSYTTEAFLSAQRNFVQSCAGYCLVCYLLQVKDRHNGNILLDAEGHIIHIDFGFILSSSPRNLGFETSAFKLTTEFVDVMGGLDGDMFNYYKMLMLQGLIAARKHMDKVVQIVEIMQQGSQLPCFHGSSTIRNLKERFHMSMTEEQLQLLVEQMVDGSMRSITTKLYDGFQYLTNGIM
Sequence of Sphingosine kinase 1 (Homo sapiens) (Q9NYA1 whole entry): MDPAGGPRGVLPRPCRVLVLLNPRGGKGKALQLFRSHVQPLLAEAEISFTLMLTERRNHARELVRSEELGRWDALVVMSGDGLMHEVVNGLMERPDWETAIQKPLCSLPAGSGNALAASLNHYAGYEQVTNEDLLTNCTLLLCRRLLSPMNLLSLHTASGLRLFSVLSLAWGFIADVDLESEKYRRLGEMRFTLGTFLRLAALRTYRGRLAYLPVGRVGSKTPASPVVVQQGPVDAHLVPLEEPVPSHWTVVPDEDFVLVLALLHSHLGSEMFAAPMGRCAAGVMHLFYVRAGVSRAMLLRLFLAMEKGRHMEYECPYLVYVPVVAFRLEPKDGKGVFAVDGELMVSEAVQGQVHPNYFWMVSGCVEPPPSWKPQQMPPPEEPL
Sequence of Casein kinase II subunit alpha (Homo sapiens) (P68400 whole entry, looked up): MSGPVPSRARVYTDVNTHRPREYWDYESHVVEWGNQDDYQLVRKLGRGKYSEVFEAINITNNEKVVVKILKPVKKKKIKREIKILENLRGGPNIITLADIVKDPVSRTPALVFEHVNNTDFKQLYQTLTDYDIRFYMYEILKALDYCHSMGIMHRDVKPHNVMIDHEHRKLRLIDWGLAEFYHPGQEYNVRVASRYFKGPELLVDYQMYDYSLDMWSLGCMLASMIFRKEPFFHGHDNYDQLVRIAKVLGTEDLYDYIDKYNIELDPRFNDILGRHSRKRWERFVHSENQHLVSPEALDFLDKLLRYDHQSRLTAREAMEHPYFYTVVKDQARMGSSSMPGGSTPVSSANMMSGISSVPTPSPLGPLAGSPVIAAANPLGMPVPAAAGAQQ
Sequence of SRSF protein kinase 1 (Homo sapiens) (Q96SB4 whole entry): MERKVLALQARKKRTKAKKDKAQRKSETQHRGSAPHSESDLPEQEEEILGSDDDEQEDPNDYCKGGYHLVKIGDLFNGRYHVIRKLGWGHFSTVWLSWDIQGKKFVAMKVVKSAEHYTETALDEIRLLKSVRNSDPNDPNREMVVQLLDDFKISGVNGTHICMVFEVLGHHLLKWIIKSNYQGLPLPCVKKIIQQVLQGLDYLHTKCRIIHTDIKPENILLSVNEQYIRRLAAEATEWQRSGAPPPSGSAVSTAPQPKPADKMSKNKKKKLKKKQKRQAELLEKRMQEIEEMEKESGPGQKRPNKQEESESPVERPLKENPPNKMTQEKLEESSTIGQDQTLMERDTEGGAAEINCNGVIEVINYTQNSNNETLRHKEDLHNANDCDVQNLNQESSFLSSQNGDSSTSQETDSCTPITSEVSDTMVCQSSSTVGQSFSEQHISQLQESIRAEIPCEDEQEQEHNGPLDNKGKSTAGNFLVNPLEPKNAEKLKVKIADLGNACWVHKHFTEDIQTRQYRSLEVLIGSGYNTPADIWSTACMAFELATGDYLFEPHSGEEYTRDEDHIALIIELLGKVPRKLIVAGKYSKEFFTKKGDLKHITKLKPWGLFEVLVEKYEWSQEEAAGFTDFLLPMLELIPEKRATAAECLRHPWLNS
Sequence of Phosphatidylinositol 4,5-bisphosphate 3-kinase catalytic subunit alpha isoform (Homo sapiens) (P42336 whole entry, canonical isoform): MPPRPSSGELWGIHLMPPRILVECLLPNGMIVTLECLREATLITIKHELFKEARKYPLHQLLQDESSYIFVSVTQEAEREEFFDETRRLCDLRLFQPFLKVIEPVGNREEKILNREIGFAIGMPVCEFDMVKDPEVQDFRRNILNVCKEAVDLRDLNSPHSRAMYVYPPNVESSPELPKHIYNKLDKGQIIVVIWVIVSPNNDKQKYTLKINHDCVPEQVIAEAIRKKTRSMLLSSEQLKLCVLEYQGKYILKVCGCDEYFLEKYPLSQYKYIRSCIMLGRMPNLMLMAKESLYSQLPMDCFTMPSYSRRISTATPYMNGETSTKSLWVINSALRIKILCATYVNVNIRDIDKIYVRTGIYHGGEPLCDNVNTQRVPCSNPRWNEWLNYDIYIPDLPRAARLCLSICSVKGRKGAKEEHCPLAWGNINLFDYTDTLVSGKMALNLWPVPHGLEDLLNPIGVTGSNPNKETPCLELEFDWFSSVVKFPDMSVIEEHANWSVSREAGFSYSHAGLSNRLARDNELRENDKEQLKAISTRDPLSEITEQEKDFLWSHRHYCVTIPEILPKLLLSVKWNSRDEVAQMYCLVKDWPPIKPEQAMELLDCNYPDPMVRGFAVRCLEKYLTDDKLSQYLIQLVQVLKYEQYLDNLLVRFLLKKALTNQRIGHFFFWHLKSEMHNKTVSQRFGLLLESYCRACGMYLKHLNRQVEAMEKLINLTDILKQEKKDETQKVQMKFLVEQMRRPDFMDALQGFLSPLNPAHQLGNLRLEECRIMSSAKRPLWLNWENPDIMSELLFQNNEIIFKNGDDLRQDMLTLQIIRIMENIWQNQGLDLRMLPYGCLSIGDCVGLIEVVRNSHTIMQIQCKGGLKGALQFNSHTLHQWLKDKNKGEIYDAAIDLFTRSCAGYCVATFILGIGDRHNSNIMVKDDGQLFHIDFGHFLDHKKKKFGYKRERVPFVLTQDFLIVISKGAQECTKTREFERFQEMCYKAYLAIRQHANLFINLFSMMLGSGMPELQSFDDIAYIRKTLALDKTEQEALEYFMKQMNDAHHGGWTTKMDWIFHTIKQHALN

For `COc1ccc2ncn(-c3cc(O[C@H](C)c4ccccc4Cl)c(C(N)=O)s3)c2c1`, the inhibition in [1] is 4.09%; in assay [2], -1.6%; in [3] it was -1.38%; in assay [4], 3.9%; in [5], 4.87%; in assay [6] it was 1.95%. In addition, the inhibition in assay [7] is 17.5%; in assay [8], 1.3%; in assay [9], -2.87%; in [10], 1.65%; in assay [11] it was -2.39%; in assay [12] it was -0.22%. The inhibition in assay [13] is 0.79%; in assay [14] it was 5.1%; in assay [15], 3.41%; in assay [16] it was 7.01%; in [17], 6.42%; in [18] it was 6.12%. For the same compound, the figures for the inhibition in [19] and in assay [20] were 4.8% and 5.23%, respectively.
`CCS(=O)(=O)c1ccc(OC)c(Nc2ncc(-c3ccccc3Cl)o2)c1`: the inhibition in assay [1] is -0.19%; in assay [2], -0.98%; in assay [3] it was 0.67%; in [4] it was -0.1%; in assay [5], -1.53%; in assay [6] it was 2.13%. Besides, the inhibition in [7] was 1.67%; in assay [8], 3.2%; in [9], -6.4%; in assay [10], -0.2%; in assay [11], -2.06%; in [12] it was 0%. In addition, the inhibition was -1.74% in [13]; 3.8% in assay [14]; 23.3% in assay [15]; 2.45% in assay [16]; 3.42% in [17]; 1.4% in [18]. The inhibition in [19] was -0.23%; in [20], 3.21%.
Consider `FC(F)(F)c1cccc(Nc2nccc(-c3cnn4nc(-c5ccccc5)ccc34)n2)c1`, for which the inhibition in assay [1] is 1.51%; in [2] it was -2.07%; in assay [3] it was -0.92%; in [4] it was 2.52%; in assay [5], 8.98%; in assay [6] it was -0.34%. For the same compound, the inhibition in [7] was 8.75%; in assay [8], -0.22%; in [9], -1.63%; in [10] it was 1.87%; in assay [11], -2.23%; in assay [12] it was -1.01%. For the same compound, the inhibition is -0.56% in assay [13]; 7.97% in assay [14]; 4.42% in assay [15]; 1.94% in [16]; 7.04% in assay [17]; 3.55% in assay [18]. The values for the inhibition in assay [19] and in assay [20] were 3.27% and 3.76%, respectively.

The values are drawn from ChEMBL document CHEMBL1961873, “Compounds: GSK PKIS; Assays: Nanosyn kinase panel” (2012).
